In all, about 310,000 compounds went through this assay and about 1,900 (0.61%) were called active.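 Rule for the calls: active = plate-corrected calcium response at least 3 library SD above typical, normal starting fluorescence, not activating the receptor alone; inactive = the rest.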 What follows is part of a selection rich in actives, with near analogues and random picks from the rest.
These molecules were tested against Mas-related G-protein coupled receptor member X1 (Homo sapiens) (UniProt Q96LB2) (assay: allosteric enhancers of human MrgX1 signaling – HEK293 cells, Fluo-4 calcium flux, primary screen (AID 588675;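 note: compound read alongside a low EC10 to EC30 dose of BAM8-22 agonist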;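 for B-score: peak minus trough fluorescence over baseline measured at the second addition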)). Conditions: MrgX1-HEK293, Fluo-4 calcium flux, FDSS, at 10 µM; stronger effect = higher value.
Mas-related G-protein coupled receptor member X1 (Homo sapiens), sequence (Q96LB2 whole entry, looked up): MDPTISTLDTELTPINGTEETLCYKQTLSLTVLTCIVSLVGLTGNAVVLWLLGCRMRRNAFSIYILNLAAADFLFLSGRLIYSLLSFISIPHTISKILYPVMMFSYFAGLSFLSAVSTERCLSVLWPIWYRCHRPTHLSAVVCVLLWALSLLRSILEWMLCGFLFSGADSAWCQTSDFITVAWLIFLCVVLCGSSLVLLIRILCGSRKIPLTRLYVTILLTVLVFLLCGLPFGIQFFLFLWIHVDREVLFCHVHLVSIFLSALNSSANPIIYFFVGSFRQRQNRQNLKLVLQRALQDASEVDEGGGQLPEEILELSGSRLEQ

B-score, inactive:
Cc1ccc(C(=O)Nc2nnc(-c3ccncc3)s2)o1
COc1cccc(OC)c1C(=O)OCC(=O)/C(C#N)=C(\C)N
Cc1ccc2[nH]c(C(=O)O)c(NC(=O)c3ccccc3[N+](=O)[O-])c2c1
COc1ccc(C(=O)NCc2nnc(SCC(=O)Nc3cccc(OC)c3)o2)cc1
COc1ccc(-c2cc(C(=O)NC(Cc3c[nH]c4ccccc34)C(=O)O)c(C)o2)cc1OC (configuration not stated)
CC(Oc1ccc2ccccc2c1)C(=O)NNC(=S)NC(=O)c1ccco1 (configuration not stated)
CNCC(O)c1ccc(O)c(O)c1 (configuration not stated)
CC1=C(C(N)=O)C(c2ccc(Br)cc2)n2ncnc2N1 (configuration not stated)
CCC1(CC)Cc2ccccc2-c2nc3ccccc3c(=O)n21
C=C1c2c(Cl)ccc(O)c2C(O)=C2C(=O)[C@]3(O)C(O)=C(C(N)=O)C(=O)[C@@H](N(C)C)[C@@H]3[C@@H](O)C12 (some centres not stated)
COC(CNC(=O)Cn1ncc2ccsc2c1=O)OC
Cc1ccc(-n2[nH]c(C)c(/C=N/N3C(=O)c4cccc5cccc(c45)C3=O)c2=O)cc1
Cc1[nH]n(-c2cccc(Cl)c2)c(=O)c1/C=N/n1c(C)nc2ccccc2c1=O
COc1ccc(OC)c(-c2c(=O)n(OCc3ccccc3Br)c3ccccc3[n+]2[O-])c1
COc1ccc(-c2cc(C(F)(F)F)nc(NCc3cccnc3)n2)cc1
CC(C)(Oc1ccc(C2CC2(Cl)Cl)cc1)C(=O)O (configuration not stated)
CN1C(=O)CC(c2ccccc2)C1=O (configuration not stated)
Cc1ccc2c(C)c(C(=O)N(C)Cc3ccncn3)oc2c1C
CCOC(=O)c1cn(Cc2cccc(C)c2)nn1
Clc1ccc(Cn2ncc3c(NCc4cccnc4)ncnc32)cc1
Cc1ccc(S(=O)(=O)NC(=O)COc2ccccc2C)cc1
Cc1oc2cc([N+](=O)[O-])c(O)c([N+](=O)[O-])c2c1C(=O)c1ccc(Br)cc1
COc1ccc(C/C(C)=N/NC(=O)c2ccncc2)cc1
S=C(NCCc1ccccc1)NCC1CCCO1 (configuration not stated)
CN1CC(c2ccccc2)C2(COc3ccccc3C2=O)C12C(=O)Nc1ccccc12 (configuration not stated)
Cn1c(-c2ccc(F)cc2)cc2onc(-c3ccccc3Cl)c2c1=O
CN(C)CCCO/N=C(\c1ccccc1)c1ccncc1
CC(=O)N1c2ccc(S(=O)(=O)N(C)CC(=O)N(C)Cc3ccccc3)cc2CC1C (configuration not stated)
CCCNc1c(N)c(=O)c1=O
COCc1[nH][nH]c(=O)c1C=Nc1ccc(F)cc1F
Cc1c(C2=CCN(S(=O)(=O)c3ccc(Cl)cc3)CC2)c2ccccc2n1C
CCN(CC(=O)Nc1ccccc1OC)C(=O)Cn1cnc2ccccc2c1=O
CN(C(=O)CCNC(=O)Cn1ccc2ccccc2c1=O)c1ccc(Br)cc1
C#CCOCCOCCOCCNc1nc(N2CCN(C(=O)[C@H](CCCCN)n3cc(CCC(=O)O)nn3)CC2)nc(N2CCN(C(=O)[C@H](CCCCN)n3cc(CC(C)O)nn3)CC2)n1 (some centres not stated)
CCC(C)CCN1CCN=C1N(C)C (configuration not stated)
COCCCNC(=O)CN1CCN(Cc2ccccc2Cl)C1=O
O=C(CNC(=O)OCc1ccccc1)Oc1cc2oc(=O)cc(-c3ccccc3)c2cc1Cl
Cc1ccccc1-c1n[nH]c(=S)n1C
COc1ccc(NC(=O)CN(C)C(=O)c2cc(-c3ccc(C)o3)nc3ccccc23)cc1
CCOc1ccc(NC(=O)C(C)N2C(=O)c3ccccc3C2=O)cc1 (configuration not stated)
Cc1cc(C)cc(Oc2nc3c(C)cccn3c(=O)c2/C=C(\C#N)C(=O)NC2CCS(=O)(=O)C2)c1 (configuration not stated)
O=C(COCc1cc(-c2ccc3c(c2)OCO3)on1)N1CCN(c2cccc(Cl)c2)CC1
COC(=O)c1c(NC(=O)C2CC(C)=C(C)CC2C(=O)O)sc2c1CCCCC2 (configuration not stated)
CC1CCN(S(=O)(=O)c2ccc3[nH]c(=O)ccc3c2)CC1
Cc1ccccc1-n1nc(SCC(=O)O)sc1=S
CCCCCCSc1ccc([C@@H]2[C@@H]3C(=O)N(CC)C(=O)[C@@H]3[C@]3(C(=O)OC)CCCCN23)cc1OC
COC(=O)c1ccc(NC(=O)C(C)N2C(=O)c3ccccc3C2=O)cc1 (configuration not stated)
CCOc1cc(/C=C(\C#N)c2nc(-c3cccs3)c(NC(C)=O)s2)ccc1O
COc1ccc(CCNC(=O)c2ccccc2-c2ccccc2C(=O)O)cc1OC
FC(F)(F)c1ccc2nnc(-c3c(Cl)cccc3Cl)n2c1
Cc1cccc(NC(=O)CCN2CC(C)CC(C)C2)c1 (configuration not stated)
CCC(=O)NC(=Nc1nc2ccccc2s1)NC(=O)CC
O=C(c1cc(-c2ccc(F)cc2)on1)N1CCN(c2ccc(F)cc2)CC1
CCCN(CCC)C(=O)C1c2ccccc2Oc2ccccc21
COCC(=O)Nc1c(I)c(C(=O)NCC(O)CO)c(I)c(C(=O)N(C)CC(O)CO)c1I (configuration not stated)
Cc1cc(C(=O)Nc2ccccc2N2CCOCC2)c2ccccc2n1
NC(=O)c1ccc(Nc2ccc3nonc3c2[N+](=O)[O-])cc1

B-score, active:
CN1/C(=C\C=C2\N=C(c3ccc(F)cc3)OC2=O)C(C)(C)c2ccccc21 19.6
CCCc1ccc(OCC(=O)NNC(=S)NC(=O)c2ccco2)cc1 11.9
COc1ccc(Nc2nnc(C)c3ccccc23)cc1 22.5
O=C(Nc1ccccc1N1CCCCC1)c1ccc2nccnc2c1 7.2
Oc1c(Br)cc(/C=N/NC(=S)NCC2CCCO2)cc1Br (configuration not stated) 6.64
O=C1C(Cc2ccc(O)cc2)NC(=S)N1Cc1ccccc1 (configuration not stated) 9.49
Cc1ccc(N/C(N)=N/c2nc(C(F)(F)F)cc(C(F)(F)F)n2)cc1 38.3
Cc1cccc(Cn2cnc3c(N)c(C)c(C)cc32)c1 9.78
COC(=O)c1c(NC(=O)CN(c2ccc(C)c(C)c2)S(C)(=O)=O)sc2c1CCCC2 11.7
CCOc1ccc2nc(/N=C/c3nc(-c4ccccc4)oc3O)sc2c1 18.1
COCCNC(=O)C1CCN(S(=O)(=O)c2ccc3c(c2)OCCO3)CC1 24.9
COc1ccc(CCNC(=O)C(Sc2ccccn2)c2ccccc2)cc1OC (configuration not stated) 8.72
Cc1nonc1C1CCCN1Cc1nc(-c2ccc(F)cc2F)oc1C (configuration not stated) 7.14
CCS(=O)(=O)C1=NSC2=NC(=O)/C(=C\c3cc(C)n(-c4cccc(OC)c4)c3C)C(=N)N21 10.5
Cc1ccc(S(=O)(=O)N(C)c2nc3ccccc3n3c(C(C)C)nnc23)cc1 6.54

Reference: PubChem BioAssay AID588675 (Johns Hopkins Ion Channel Center, 2011)
